Luc counter – Counterscreen for Luciferase (Kinase-Glo TM) Inhibition; actives 0.28% (n = 200,000); Kinase-Glo luciferase, ATP luminescence, 8 min; Luciferin 4-monooxygenase (Photuris pensylvanica), Q27757; AID 1379, 2008; Potency, µM (titrated, usually from 38.3 µM), for inactives: at the top dose activity change, negative = inhibition, actives largely listed as inhibitors; note: potency is the fitted concentration of half-maximal effect; % is set by controls: 0 for no effect and ±100 for the full control effect; nearly all actives have a fitted effect of over 60% in size
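Substrate mix (final 50 mM imidazole pH 7.2, 50 mM KCl, 7 mM MgCl2, 10 uM ATP, 0.01% Tween 20, 0.05% BSA) plus pin-tool compound, then Kinase-Glo detection mix; 8 min ambient, luminescence read.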
miR-21 act – qHTS Assay for Modulators of miRNAs and/orActivators of miR-21 | HeLa miR-21 FLuc reporter, luciferase, 48 h | Potency, µM (highest dose often 38.3 µM), for inactives: at the top dose activity change, positive = activation, usual class: activators | 340,000 tested, under 10 active | AID 2288, 2010;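 note: % of control where 0% means no effect; miR-21 action dims this reporter so a rising signal means less miR-21 action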
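Using DMEM plus 10% FBS, HeLa miR-21-FLuc cells are incubated with test compounds (final up to about 40uM) for 48 hours; firefly luciferase signal is then imaged following reagent-mediated lysis.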
RXFP1 agonist – qHTS Assay for Agonists of the Relaxin Receptor RXFP1; actives 0.3% (n = 370,000); HEK293T-RXFP1 cAMP TR-FRET, 30 min; response scale: percent of porcine relaxin response, buffer zero; Potency, µM (series often up to 57.5 µM), without a hit: top-dose activation, hits mostly activators; note: potency is the fitted concentration of half-maximal effect; % is set by controls: 0 for no effect and ±100 for the full control effect; nearly all actives have a fitted effect of over 60% in size
Target sequence (Q9HBX9 whole entry, looked up): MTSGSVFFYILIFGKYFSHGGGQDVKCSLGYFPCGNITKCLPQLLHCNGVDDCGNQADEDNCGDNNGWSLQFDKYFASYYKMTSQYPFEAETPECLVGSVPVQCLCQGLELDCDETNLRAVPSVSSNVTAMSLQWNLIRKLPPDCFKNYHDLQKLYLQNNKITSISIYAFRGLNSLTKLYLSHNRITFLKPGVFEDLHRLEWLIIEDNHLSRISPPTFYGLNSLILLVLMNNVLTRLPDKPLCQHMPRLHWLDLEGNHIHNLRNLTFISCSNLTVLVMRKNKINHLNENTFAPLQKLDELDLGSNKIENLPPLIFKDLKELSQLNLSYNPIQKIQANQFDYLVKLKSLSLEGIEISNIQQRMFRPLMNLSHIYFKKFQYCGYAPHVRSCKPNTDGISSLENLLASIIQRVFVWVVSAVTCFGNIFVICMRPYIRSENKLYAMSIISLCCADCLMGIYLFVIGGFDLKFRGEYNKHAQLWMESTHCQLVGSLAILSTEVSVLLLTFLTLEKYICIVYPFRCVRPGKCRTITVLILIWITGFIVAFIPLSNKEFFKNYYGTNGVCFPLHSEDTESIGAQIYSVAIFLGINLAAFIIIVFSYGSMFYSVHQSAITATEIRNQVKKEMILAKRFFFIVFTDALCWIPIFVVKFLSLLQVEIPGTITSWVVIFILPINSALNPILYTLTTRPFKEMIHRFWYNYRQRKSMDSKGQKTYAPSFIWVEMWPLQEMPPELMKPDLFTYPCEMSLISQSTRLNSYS
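Agonist response is measured as cAMP accumulation in an RXFP1-transfected HEK293T line under PDE4 inhibition. Values are scaled between buffer-only and 29 nM porcine relaxin, and EC50s come from standard Hill equation fits.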
GALK inhibitor – qHTS Assay for Inhibitors of Human Galactokinase (GALK). Purified GALK, Kinase-Glo residual ATP luminescence. Potency, µM (doses to about 57.5 µM), inactives show at the top dose activity change, negative = inhibition, actives largely listed as inhibitors. actives 0.007% (n = 270,000). AID 1868, 2009; note: potency is the fitted concentration of half-maximal effect; % is set by controls: 0 for no effect and ±100 for the full control effect
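Human GALK (5 nM) with 35 uM ATP and 100 uM galactose in 20 mM HEPES pH 8.0, 5 mM MgCl2, 60 mM NaCl, 1 mM DTT, 0.01% BSA. After 1 h at room temperature, leftover ATP was read by Kinase-Glo Plus luminescence.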
PKM2 act – qHTS Assay for Activators of Human Muscle isoform 2 Pyruvate Kinase. Pyruvate kinase PKM (Homo sapiens), P14618. purified PKM2, Kinase-Glo ATP luminescence, activation; response scale: 0% is enzyme alone, no compound. Potency, µM (doses to about 57.5 µM), for inactives: at the top dose activation, usual class: activators. actives 0.34% (n = 260,000). AID 1631, 2009; note: potency is the fitted concentration of half-maximal effect; % is set by controls: 0 for no effect and ±100 for the full control effect; nearly all actives have a fitted effect of over 55% in size
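Kinase-Glo luminescence reports ATP generated from ADP (0.1 mM) and PEP (0.5 mM) by purified hPK-M2 after 1 h at room temperature, pH 7.2 imidazole buffer; intermediate enzyme activity allows detecting inhibitors and activators.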
RXFP1 antag – qHTS Assay for Antagonists of the Relaxin Receptor RXFP1; Relaxin receptor 1 (Homo sapiens), Q9HBX9; HEK293-RXFP1, relaxin-stimulated cAMP HTRF, 30 min; active compounds read low; activity change, negative = inhibition, % at 57.5 µM; actives 0.59% (n = 350,000);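 active = activity change of -60% or lower, but not beyond a set lower limit; inconclusive = change between -60% and -40%, or beyond the set limit; inactive = change above -40%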; note: % is set by controls: 0 for no effect and ±100 for the full control effect
* hit, by the source's call; ? = inconclusive; . = no result shown; ! = not confirmed by another sample; [ ] = dose if it differs, or a comment. Most compounds without a hit are left out; they make up all but 0.92% or so of the library. Unless noted, calls come from the whole dose curve; as a rule, active = well fitted curve in the direction sought with a large enough effect; inconclusive = small, poorly fitted or top-dose-only effect, or another doubt; inactive = no such curve, though single readings can be large; an effect the other way counts as inactive or inconclusive.

SMILES | Luc counter | miR-21 act | RXFP1 agonist | GALK inhibitor | PKM2 act | RXFP1 antag
Cc1ccsc1/C=C1\CCc2ccccc2C1=O | 10µM* | 16.4% | 0.2% | 9.0% | -80.2% | -11.5
CS(=O)(=O)c1ccccc1-c1nnc(NC(=O)c2cccc(N3C(=O)CCC3=O)c2)o1 | . | . | -0.5% | . | . | -76.4*
O=C(Nc1nnc(-c2ccncc2)o1)c1cccc(N2C(=O)CCC2=O)c1 | 2.5% | -1.3% | 0.7% | 1.4% | -2.2% | -6.8
COc1ccc(-c2n[nH]c(C(F)(F)F)c2-c2cc3ccccc3o2)c(O)c1 | . | ? | -1.0% | -3.0% | -21.3% | -69.3*
Cc1ccc(Cl)cc1N1CCN(C(=O)c2cccn2-c2nnc(N3CCCC3)s2)CC1 | . | 1.6% | -3.7% | . | . | -82.7*
CN(C)c1ccc(C(=C2C=CC(=[N+](C)C)C=C2)c2ccc(N(C)C)cc2)cc1 | 5.01µM* | . | . | . | . | ?
CCN(CC)S(=O)(=O)c1ccc(C(=O)NCc2n[nH]c(=S)n2-c2ccc(Cl)c(Cl)c2)cc1 | 0.0% | -6.0% | 0.8% | -1.1% | 10.0% | -63.6*
CCCSC(=S)c1c(C)[nH]n(-c2ccccc2)c1=O | . | 18.3% | 0.3% | 5.3% | -0.1% | -70.3*
O=C(NC1CCCC1)c1ccccc1OCc1ccccc1 | 2.5% | 1.5% | -1.6% | 11.1% | 1.1% | -81.8*
Cc1cc(C)c(S(=O)(=O)OC[C@H]2C=CC[C@@H](CCC[C@H]3O[C@H](C(=O)OC(C)C)CC[C@@H]3C)O2)c(C)c1 | 0.9% | . | . | . | . | .
CCNC(=O)CC1C(=O)N(c2ccccc2)C(=O)N1Cc1ccc(F)cc1 (stereo not drawn) | . | -0.6% | 0.8% | . | . | .
CS(=O)(=O)N1CCN(c2ccc([N+](=O)[O-])c(NCc3cccnc3)c2)CC1 | 2.9% | -7.4% | 5.0% | 3.4% | 10µM* | -16.0
CC(/C=N/N1CCN(c2ccccn2)CC1)=C\c1ccccc1 | -12.4% | -29.6% | 0.2% | 0.4% | -7.0% | .
CCCn1c(=S)[nH]c2cc(C(=O)N3CCN(c4ccccc4)CC3)ccc2c1=O | . | . | . | . | . | -15.0
O=C(CC1C(=O)NCCN1Cc1ccc(-c2ccccc2)cc1)NCC1CC1 (stereo not drawn) | -1.7% | -0.1% | -1.5% | -0.6% | 0.6% | -61.3*
COc1cccc(C(=O)Nc2ccc3nc(SCC(=O)N4CCOCC4)sc3c2)c1 | . | 18.7% | -1.0% | . | . | -96.0*
O=C(C(=O)N1CCCc2ccccc21)c1c[nH]c2ccccc12 | 1.0% | 1.0% | -0.4% | -0.2% | 35.5µM* | -1.9
C=CCN1CCc2c(cc(O)c(O)c2Cl)C(c2cccc(C)c2)C1 (stereo not drawn) | 4.5% | . | . | . | ? | .
CN(C)c1ccc(N/C=C/C(=O)c2ccccc2)cc1 | 3.98µM* | -58.8% | -3.0% | 11.4% | -53.2% | -109.6*
Cc1cccc(OCCCn2c(CCNC(=O)C(C)(C)C)nc3ccccc32)c1 | . | 15.3% | -2.1% | . | . | -3.6
CCOc1cccc(-c2c(C(=O)N/N=C(\C)c3ccncc3)nnn2-c2nonc2N)c1 | . | -0.8% | -2.6% | 2.9% | . | -62.5*
COc1ccccc1C(=O)Nc1ccc2oc(-c3cccc4c(Br)cccc34)nc2c1 | . | -1.6% | 10µM* | . | . | 14.4
COc1ccc(OC)c(NC(=O)c2nc(S(=O)(=O)Cc3ccccc3)ncc2Cl)c1 | . | -0.3% | -1.5% | -0.7% | . | -17.1
COc1ccc(CN2C(=O)c3cccnc3C2=O)cc1S(=O)(=O)N1CCCCC1C (stereo not drawn) | . | 1.5% | 7.08µM* | 1.6% | . | 27.6
CCn1c(CN2CCC(C)CC2)nc2cc(NC(=O)COc3ccc([N+](=O)[O-])cc3)ccc21 | . | -3.4% | -1.5% | . | . | -0.7
SMILES | Luc counter | miR-21 act | RXFP1 agonist | GALK inhibitor | PKM2 act | RXFP1 antag
c1ccc(COc2ccc(OCCCNC3CCCC3)cc2)cc1 | -4.1% | -38.2% | 1.1% | -2.9% | 0.5% | -86.1*
Cc1ccc(C(=O)C2=C(O)C(=O)N(Cc3ccco3)C2c2cccc(Cl)c2)o1 (stereo not drawn) | . | -2.9% | ? | -4.3% | 1.8% | 1.9
CCCCOC(=O)CNc1n[nH]c(=S)[nH]c1=O | 4.2% | -3.5% | ? | 0.3% | 2.4% | -63.5*
Cc1ccc(C(=O)C2=C(O)C(=O)N(c3ncccn3)C2c2cccc(Cl)c2)o1 (stereo not drawn) | 1.2% | 5.6% | 15.0% | -0.6% | 6.31µM* | .
CC1CCN(S(=O)(=O)c2ccc(NC(=O)CNC3CCCCC3)cc2)CC1 | . | -5.8% | -2.9% | -0.2% | . | -104.2*
CCCCC/C=C\C/C=C\C=C\[C@@H](O)C/C=C\CCCC(=O)O | -0.2% | . | . | . | . | .
COc1ccc(-n2c(SCC(=O)NCC3CCCO3)nc3ccccc32)cc1 (stereo not drawn) | 9.3% | 1.3% | 3.2% | 2.0% | 2.4% | 9.6
O=C(NCCN1CCCCC1)c1ccc(-n2c(=O)c(=O)[nH]c3ccccc32)cc1 | 1.1% | . | . | . | . | .
COc1ccc(S(=O)(=O)N2CCc3ccccc32)cc1C(=O)OCc1c(C)noc1C | -1.6% | -7.6% | 0.4% | 3.0% | 11.2µM* | 4.5
COc1ccc(S(=O)(=O)NCc2cc(-c3ccccc3Cl)no2)cc1 | 2.6% | 3.8% | 0.7% | -2.2% | 4.2% | 14.0
CS(=O)(=O)c1ncc(Cl)c(C(=O)Nc2ccc(OC(F)F)cc2)n1 | . | ? | 11.9% | 4.2% | -0.9% | -82.4*
CNC(=O)c1cnn(-c2nc(N)c3ncn([C@@H]4O[C@H](CO)[C@@H](O)[C@H]4O)c3n2)c1 | . | . | . | . | . | 7.5
Cc1ccccc1CS(=O)(=O)c1ncc(Cl)c(C(=O)Nc2ccc(F)cc2)n1 | . | ? | -0.5% | 3.5% | . | -103.5*
NCCCC(N)CC(=O)NCC1NC(=O)C(CO)NC(=O)C(N)CNC(=O)C(C2CCN=C(N)N2)NC(=O)C(=CNC(N)=O)NC1=O (stereo not drawn) | . | . | . | . | . | -13.2
Cc1ccc(NC(=S)NC2CCSc3ccccc32)cc1 (stereo not drawn) | . | 6.2% | 1.0% | 10.8% | -0.4% | -61.6*
FC(F)(F)c1cc(NC(=S)Nc2ccc3cc4ccccc4cc3c2)cc(C(F)(F)F)c1 | 2.6% | . | . | . | . | .
Cc1ccc(C)c(N(C)C(=O)C2CCN(S(=O)(=O)c3cccc4nsnc34)CC2)c1 | . | 24.4% | 5.6% | . | . | .
Cc1ccc(CNC(=O)CCS(=O)(=O)c2cc(Br)cc3c2N(C(=O)C2CC2)CC3)cc1 | . | 0.8% | 3.4% | . | . | 8.5
Cc1nnc(SCC2=C(C(=O)O)N3C(=O)C(NC(=O)C(C)n4nc(C(F)(F)F)cc4C)C3SC2)s1 (stereo not drawn) | 1.0% | 0.6% | -2.3% | 4.1% | 3.0% | -12.8

Assay outcomes (PubChem BioAssay)
